The supplement of paper PMC3545927
Some of the results follow. The hit rate among all sequences tested is not known here.

Target: furin, P09958
Assay: furin cleavage Z-score vs untreated control; higher = more cleavage, active = 3.5 or more, inactive = 1 or less, 8 variable residues between constant flanks
Summary of the method: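 Furin cleavage was scored on 8-mer peptides joined to a cDNA oligonucleotide and bound to magnetic beads at the N-terminus. Digestion with purified furin (1:10 enzyme:substrate, 0.01 ml, 50 mM HEPES pH 7.5, CaCl2, NaCl) lasted 7.5, 15 or 30 min. Freed DNA was tagged with adapters by PCR, sequenced and counted; the cleavage Z-score is the lowess-adjusted log count versus furin-free reactions, scaled by median absolute deviation.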

Sequence of furin, P09958 (P09958 whole entry): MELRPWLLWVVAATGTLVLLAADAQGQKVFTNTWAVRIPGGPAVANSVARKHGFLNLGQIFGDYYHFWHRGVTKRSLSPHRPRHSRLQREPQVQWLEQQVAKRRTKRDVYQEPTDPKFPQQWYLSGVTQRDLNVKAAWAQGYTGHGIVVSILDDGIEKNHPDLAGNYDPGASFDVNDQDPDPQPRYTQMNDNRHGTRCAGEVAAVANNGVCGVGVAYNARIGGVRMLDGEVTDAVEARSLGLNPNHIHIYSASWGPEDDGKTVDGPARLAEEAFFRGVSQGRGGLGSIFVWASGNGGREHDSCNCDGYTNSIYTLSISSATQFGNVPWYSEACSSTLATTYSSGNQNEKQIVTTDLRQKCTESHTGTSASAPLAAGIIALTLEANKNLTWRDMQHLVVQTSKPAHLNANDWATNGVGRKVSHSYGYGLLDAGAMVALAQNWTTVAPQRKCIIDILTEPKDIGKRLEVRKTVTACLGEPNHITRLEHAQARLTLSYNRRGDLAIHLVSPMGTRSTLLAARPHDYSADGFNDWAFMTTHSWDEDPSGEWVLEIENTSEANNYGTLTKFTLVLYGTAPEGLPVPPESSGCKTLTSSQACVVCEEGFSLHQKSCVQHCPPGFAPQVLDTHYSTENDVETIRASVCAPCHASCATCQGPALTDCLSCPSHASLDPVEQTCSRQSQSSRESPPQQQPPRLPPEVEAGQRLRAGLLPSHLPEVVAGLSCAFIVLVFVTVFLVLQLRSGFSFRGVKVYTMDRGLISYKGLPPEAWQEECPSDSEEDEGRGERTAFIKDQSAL

| Sequence | furin cleavage Z-score (7.5 min) | furin cleavage Z-score (15 min) | furin cleavage Z-score (30 min) |
| --- | --- | --- | --- |
| CARKGRNKEIAGNASASA [FS-2687] | 0.916 (inactive) | 0.216 (inactive) | 0.59 (inactive) |
| CARKRRSTDFAGNASASA [FS-2217] | 9.58 (active) | 11.2 (active) | 9.06 (active) |
| CAQVPSPEFFAGNASASA [HC1218] | -1.13 (inactive) | -0.661 (inactive) | 0.459 (inactive) |
| CAVTVPHPNIAGNASASA [HC838] | 0.905 (inactive) | 1.12 | 1.65 |
| CASLLAPGAKAGNASASA [HC361] | -0.751 (inactive) | -1.11 (inactive) | -0.788 (inactive) |
| CANKRRSVRFAGNASASA [FS-833] | 5.74 (active) | 7.19 (active) | 8.22 (active) |
| CADKRRSVRIAGNASASA [FS-1669] | 0.236 (inactive) | -0.291 (inactive) | 0.74 (inactive) |
| CAMKRRSVTMAGNASASA [FS-2126] | 1.48 | 0.933 (inactive) | 2.48 |
| CARAERKTEIAGNASASA [FS-2881] | -0.287 (inactive) | 1.15 | -0.302 (inactive) |
| CARKRRSVNPAGNASASA [FS-2702] | 11.8 (active) | 12.1 (active) | 9.6 (active) |
| CAVERRSVNKAGNASASA [FS-1814] | -1.15 (inactive) | -0.638 (inactive) | -0.108 (inactive) |
| CARTQRSTEIAGNASASA [FS-2614] | 1.54 | 2.65 | 3.99 (active) |
| CARKPRCGNPAGNASASA [FU7] | 0.143 (inactive) | 2 | 0.939 (inactive) |
| CAEVPCHIPSAGNASASA [HC2364] | 0.695 (inactive) | 0.0124 (inactive) | 0.569 (inactive) |
| CAADHRFYRYAGNASASA [FS-1507] | -0.685 (inactive) | -0.762 (inactive) | 0.166 (inactive) |
| CAATATPPGSAGNASASA [HC834] | -1.04 (inactive) | -0.000581 (inactive) | -0.987 (inactive) |
| CAAKQNVQLIAGNASASA [HC364] | 1.11 | 2.16 | -0.868 (inactive) |
| CADGGRPPRSAGNASASA [FS-1114] | 2.6 | 2.51 | 3.55 (active) |
| CAQGGRPPRPAGNASASA [FS-1055] | -0.328 (inactive) | -0.378 (inactive) | 0.24 (inactive) |
| CAVFERVSRSAGNASASA [FS-733] | 5.52 (active) | 7.31 (active) | 6.35 (active) |
| CAAKQRPPRSAGNASASA [FS-1301] | 8.85 (active) | 8.91 (active) | 7.56 (active) |
| CAAKQRERRYAGNASASA [FS-1300] | 9.27 (active) | 10.1 (active) | 7.92 (active) |
